This note sets out measurements from PMC4242493, “Sequence specificity incompletely defines the genome-wide occupancy of Myc”.

Whole data set: some 33,000 sequences, median “normalized occupancy” near 0.075, cut for the highest 2% near 0.095. This excerpt belongs to a sample that is enriched for the highest values.

Chain of MaxL homodimer (P61244 whole entry): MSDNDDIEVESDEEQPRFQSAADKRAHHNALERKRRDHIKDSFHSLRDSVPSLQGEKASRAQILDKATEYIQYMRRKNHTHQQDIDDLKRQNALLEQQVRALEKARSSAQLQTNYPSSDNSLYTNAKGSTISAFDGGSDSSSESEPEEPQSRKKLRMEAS

The experiment has as its target MaxL homodimer (Homo sapiens, UniProt P61244 1-160). Kind of experiment: universal protein-binding microarray (PBM); PBS-based mixture, 10 nM His-tagged protein dimer, 2% milk, 200 ng/uL BSA, 50 ng/uL salmon testes DNA, 0.02% TX-100; detection with Alexa 488 anti-His antibody;; high values mean tight binding. Conditions: protein: recombinant; tags: C-terminal His-tag (pET21a); chain copies: 2; dsDNA, one strand shown. In short, it runs like this: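 Each 8-mer received a fluorescence intensity from GenePix 4400A scans of Agilent 4 x 44 K 'all 10-mer' universal arrays. Those arrays had been incubated with His-tagged protein dimer at 10 nM, and the bound protein was marked with a fluorophore-conjugated anti-His antibody at 10 ng/μL. Binding occupancy is the intensity scaled to that of the highest-ranked sequence word.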
On to ACGTGCAG, for which the binding signal stood at 0.101 normalized occupancy.
Next, GATAGTGC: 0.0782 normalized occupancy; ATGCCAAA: 0.0777 normalized occupancy.
With TAACTGCA, the binding signal turned out to be 0.0726 normalized occupancy.
Turning to CAAATGCA, the binding signal worked out at 0.0784 normalized occupancy.
The result for AAACGCCT reads 0.073 normalized occupancy; that for ACCACGCG, 0.187 normalized occupancy.
Take AGGCATAG: the binding signal was 0.0784 normalized occupancy.
Next, GACACTTA: 0.0771 normalized occupancy.
Next, CGTGGTCC: 0.0896 normalized occupancy; ACACGCCT: 0.0971 normalized occupancy.
Next, AGCGTGCG: 0.109 normalized occupancy; ACATGACA: 0.089 normalized occupancy; ATAACGTA: 0.0784 normalized occupancy.
For the sequence ACTCATGC, the binding signal came to 0.0969 normalized occupancy.
The result for AACGCATC reads 0.0731 normalized occupancy.
Next, CATCACCC: 0.0788 normalized occupancy; AAGCGCGG: 0.0752 normalized occupancy.
Next, ATAAGAGG: 0.073 normalized occupancy; AAGCGTAT: 0.0722 normalized occupancy.
Consider ACTCCAGT, for which the binding signal worked out at 0.0743 normalized occupancy.
On to ATACGAGA, for which the binding signal amounted to 0.0785 normalized occupancy.
As for AATGCACA, the binding signal turned out to be 0.0785 normalized occupancy.
The result for CCCTCCTC reads 0.0734 normalized occupancy.
Next, ATGTTGTG: 0.0817 normalized occupancy; CTCGTGGC: 0.119 normalized occupancy.
Next, AACACGCA: 0.0915 normalized occupancy.
For the sequence CAAATGAG, the binding signal amounted to 0.0793 normalized occupancy.
The result for CGTATGAG reads 0.0785 normalized occupancy; that for GCATGACC, 0.0988 normalized occupancy; that for CATGTTGC, 0.0999 normalized occupancy.
Next, AAATAGTT: 0.0744 normalized occupancy; GATGTGCA: 0.0814 normalized occupancy; AGCATGGA: 0.1 normalized occupancy.
Next, ACACCTGG: 0.0881 normalized occupancy.
Regarding AGCGTGAG, the binding signal worked out at 0.091 normalized occupancy.
As for CCCGCGGG, the binding signal came to 0.0758 normalized occupancy.
Regarding GCCGTGGA, the binding signal worked out at 0.0736 normalized occupancy.
Next, ATGCCAAC: 0.0785 normalized occupancy; AGACATGG: 0.0832 normalized occupancy.
With ACTTGTAG, the binding signal was 0.073 normalized occupancy.
Next, AACGATGA: 0.0771 normalized occupancy; GAATGTGA: 0.0817 normalized occupancy; CACGTTCA: 0.0904 normalized occupancy.
The result for AGGTGGTA reads 0.0821 normalized occupancy; that for GACATCCC, 0.0774 normalized occupancy; that for CCCACGCC, 0.099 normalized occupancy.
The result for GCACGTCC reads 0.0788 normalized occupancy; that for CCTAGTGC, 0.0733 normalized occupancy; that for GGCGTCGA, 0.0725 normalized occupancy.
With ACCCCATC, the binding signal came out at 0.0823 normalized occupancy.
For GCATGAGA, the binding signal was found to be 0.0947 normalized occupancy.
The result for ATGATGTG reads 0.088 normalized occupancy; that for ACGCCACG, 0.0993 normalized occupancy; that for ACGGGGAC, 0.0795 normalized occupancy.
Next, GTTAACCA: 0.0793 normalized occupancy; ACGTGATA: 0.11 normalized occupancy; AGCATCCT: 0.0767 normalized occupancy.
The result for AAGGTGTA reads 0.0773 normalized occupancy; that for AGTGTGAC, 0.089 normalized occupancy; that for AACGCGTT, 0.0813 normalized occupancy.
Take ACGCACAA: the binding signal was found to be 0.0775 normalized occupancy.
The result for ATATGGCG reads 0.0846 normalized occupancy.
Next, GGACGCGA: 0.0754 normalized occupancy; CAACGTTG: 0.083 normalized occupancy; ACACGCGT: 0.13 normalized occupancy.
The result for GTAGTCCA reads 0.0722 normalized occupancy.
Turning to ACATTGAA, the binding signal was 0.0824 normalized occupancy.
The result for AGTCAGGC reads 0.0722 normalized occupancy.
Next, GTCATGGA: 0.0831 normalized occupancy.
Next, GCTAAATA: 0.079 normalized occupancy.
For the sequence CACATTGG, the binding signal was determined as 0.0977 normalized occupancy.
For the sequence GAGTGCAC, the binding signal came to 0.082 normalized occupancy.
Consider GGCGTGGA, for which the binding signal amounted to 0.0968 normalized occupancy.
The result for AGCATGCC reads 0.112 normalized occupancy; that for ATGAACAA, 0.0807 normalized occupancy.
Next, AAGAGGAA: 0.0726 normalized occupancy; AGTATGTC: 0.0803 normalized occupancy.
The result for CCGTGCCA reads 0.0772 normalized occupancy.
For the sequence ACCACGTG, the binding signal was 0.773 normalized occupancy.
Next, ACGTGGTC: 0.106 normalized occupancy; CGCGTGTA: 0.123 normalized occupancy.
Next, AAGCGTGC: 0.104 normalized occupancy; ACCCACGA: 0.0913 normalized occupancy.
The result for AAACGTTG reads 0.0765 normalized occupancy; that for AATGTGTG, 0.0963 normalized occupancy.
Regarding AACATACC, the binding signal amounted to 0.086 normalized occupancy.
The result for CCGTGACA reads 0.0807 normalized occupancy; that for CCGCATAA, 0.0821 normalized occupancy.
The result for ACGAGAGG reads 0.0776 normalized occupancy; that for AACGCTGT, 0.0729 normalized occupancy; that for CATGTGAC, 0.168 normalized occupancy.
The result for AGTGCTCA reads 0.0761 normalized occupancy.
For the sequence ACCACAAA, the binding signal was 0.0758 normalized occupancy.
Next, ACATGTAA: 0.0953 normalized occupancy; ACATGGGC: 0.0848 normalized occupancy; TACTAATA: 0.0814 normalized occupancy.
Consider ACACACAC, for which the binding signal stood at 0.0915 normalized occupancy.
The result for GAACATGC reads 0.089 normalized occupancy; that for AAAACGAG, 0.0747 normalized occupancy.
Next, CTTATAGA: 0.0769 normalized occupancy; CAGGTGTA: 0.0957 normalized occupancy.
Next, GACGCCTC: 0.0726 normalized occupancy; ACCGTGGC: 0.0752 normalized occupancy.
Regarding GACGCTAC, the binding signal amounted to 0.0742 normalized occupancy.
The result for CATGTACG reads 0.0957 normalized occupancy; that for CGATGATA, 0.0772 normalized occupancy.
The result for CCTTTATA reads 0.0822 normalized occupancy; that for ATGACTTG, 0.0818 normalized occupancy; that for AATGTGGA, 0.0903 normalized occupancy.
The result for CAAGCGTG reads 0.104 normalized occupancy; that for AGCGCATG, 0.109 normalized occupancy; that for CAAACAGG, 0.0747 normalized occupancy.
Consider CACGTTGG, for which the binding signal was 0.122 normalized occupancy.
Next, CGCGCGTC: 0.075 normalized occupancy; ATGAGGGC: 0.0956 normalized occupancy.
Next, AAGTGCAT: 0.085 normalized occupancy; GCATGGAC: 0.0979 normalized occupancy.
Next, AACCATGT: 0.0862 normalized occupancy.
On to CTACTTGA, for which the binding signal turned out to be 0.0752 normalized occupancy.
Next, AAGCATCA: 0.076 normalized occupancy.
As for GTGTGGGA, the binding signal came to 0.0899 normalized occupancy.
The result for AACGTGTG reads 0.108 normalized occupancy; that for CAACGCGA, 0.0767 normalized occupancy; that for CATGCGAC, 0.109 normalized occupancy.
As to GATGCTCC, the binding signal was 0.0753 normalized occupancy.
The result for CGCATCCC reads 0.0821 normalized occupancy.
In the case of GCTGACGA, the binding signal turned out to be 0.072 normalized occupancy.
Next, AAGTGTTC: 0.0784 normalized occupancy; AACATGGT: 0.0843 normalized occupancy.
Next, AAAAAGCA: 0.078 normalized occupancy.
Take TCAAATAA: the binding signal stood at 0.0786 normalized occupancy.
As for CCCCACGC, the binding signal stood at 0.0979 normalized occupancy.
Next, CTAATGTA: 0.078 normalized occupancy; TCATGCAA: 0.0829 normalized occupancy; ATGTGTGC: 0.0957 normalized occupancy.
Consider CAGCGTGA, for which the binding signal was determined as 0.104 normalized occupancy.
The result for CCGCTTAC reads 0.0724 normalized occupancy.
On to CGCCCATC, for which the binding signal was 0.0733 normalized occupancy.
In the case of ACTTTGTG, the binding signal was found to be 0.0718 normalized occupancy.
The result for TCTTCGCA reads 0.0796 normalized occupancy; that for CCATGGCC, 0.0766 normalized occupancy.
The result for ACCACGGC reads 0.0743 normalized occupancy; that for CACACACA, 0.087 normalized occupancy; that for CTATAGGA, 0.0753 normalized occupancy.
The result for CCGTGCCC reads 0.0733 normalized occupancy.
Turning to ACAACGTG, the binding signal was 0.149 normalized occupancy.
The result for TGTTACAA reads 0.0777 normalized occupancy; that for CCCCGTTA, 0.0766 normalized occupancy.
Next, ACGTGAAT: 0.0824 normalized occupancy; ACGCGCTG: 0.077 normalized occupancy; CACGTACC: 0.0843 normalized occupancy.
Next, TAACCACA: 0.0809 normalized occupancy; CAAATGCG: 0.0791 normalized occupancy.
On to GTTGCCCA, for which the binding signal was 0.0762 normalized occupancy.
The result for GACGCGTC reads 0.0757 normalized occupancy.
Next, ACATATGG: 0.0977 normalized occupancy; AGCGCGTG: 0.117 normalized occupancy; CTGGGGAA: 0.0741 normalized occupancy.
Next, AAGTAGGA: 0.0726 normalized occupancy; CCGAACAA: 0.0756 normalized occupancy; AACAGCAC: 0.0765 normalized occupancy.
Consider AACGCTTA, for which the binding signal was found to be 0.0733 normalized occupancy.
The result for ATTATTCG reads 0.0765 normalized occupancy; that for CCGTGACC, 0.075 normalized occupancy; that for ACCCATGA, 0.0882 normalized occupancy.
Next, AATATGTA: 0.0801 normalized occupancy; AGAGCGTG: 0.0963 normalized occupancy; AAACGTAT: 0.0746 normalized occupancy.
Next, CGAAATAC: 0.0768 normalized occupancy.
Regarding ATCCACAA, the binding signal was 0.077 normalized occupancy.
With TGCATACA, the binding signal came to 0.085 normalized occupancy.
Consider AGCGCATC, for which the binding signal stood at 0.0737 normalized occupancy.
Next, CCATATAG: 0.087 normalized occupancy.
